A selection: hits, their analogues and other compounds. The true share with any hit is near 3.7%.
Nrf2 ARE act – qHTS of Nrf2 Activators; AREc32 ARE-luciferase reporter (MCF7-derived line), luminescence, 24 h; Potency, µM (doses to about 46.1 µM), for inactives: top-dose activation, actives largely listed as activators; hit rate 0.31% among 410,000; AID 624171, 2012; further: potency means the concentration at half of the fitted maximal effect; % of control where 0% means no effect; nearly all actives have a fitted effect of over 65% in size
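AREc32_Fluc, 1000 cells/well, OPTI-MEM + 5% FBS, o/n 37 deg C 5% CO2; 23 nL cpd by pin tool, 24 hr; Steady-Glo 30 min RT, luminescence.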
IL2 activator – qHTS of IL-2 Activators; IL-2 activation reporter assay, cell-based qHTS; stimulated with anti-CD3/CD4/CD28 beads; in transgenic mouse T cells; activation, % (series mostly up to about 46 µM); hit rate 0.065% among 360,000; in the data active means activation above about 50%; inconclusive means mostly about 30% to 49%; further: 0% is about no effect
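Using fluorescent plate cytometry, EGFP and DsRed are detected in transgenic mouse T cells stimulated 18 h at 37 degrees C with antibody-coated beads after 60 min compound pretreatment.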
miR-21 act – qHTS Assay for Modulators of miRNAs and/orActivators of miR-21. HeLa miR-21 FLuc reporter, luciferase, 48 h. Potency, µM (titrated, usually from 38.3 µM), for inactives: at the top dose activity change, positive = activation, most hits filed as activators. 340,000 tested, under 10 active. AID 2288, 2010;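 further: % of control where 0% means no effect; miR-21 action dims this reporter so a rising signal means less miR-21 action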
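Using DMEM plus 10% FBS, HeLa miR-21-FLuc cells are incubated with test compounds (final up to about 40uM) for 48 hours; firefly luciferase signal is then imaged following reagent-mediated lysis.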
A549 tox – Nrf2 qHTS screen for inhibitors: counterscreen for cytotoxicity; hit rate 0.16% among 390,000; Potency, µM (top dose mostly 46 µM), for inactives: at the top dose activity change, negative = cytotoxicity, usual class: inhibitors; A549 ARE-Fluc cells, CellTiter-Fluor viability, 18-24 h; further: potency means the concentration at half of the fitted maximal effect; on the % scale 0 is the no-effect control and ±100 the full control effect
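A549 ARE-Fluc cells in 5% FBS OPTI-MEM, 5000 cells/well, rested 2 h then exposed to compounds in concentration-response for 18-24 h at 37 °C. Viability by CellTiter-Fluor fluorescence (Ex 405/Em 525) after 30 min; luciferase luminescence (BugLite, 15 min, RT) read afterwards.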
Nrf2 inh – Nrf2 qHTS screen for inhibitors. A549 ARE-Fluc reporter, luciferase luminescence, 18-24 h. Potency, µM (series often up to 46 µM), inactives show top-dose activity change, negative = inhibition, hits mostly inhibitors. hit rate 2.1% among 360,000. AID 504444, 2011; further: potency means the concentration at half of the fitted maximal effect; on the % scale 0 is the no-effect control and ±100 the full control effect; nearly all actives have a fitted effect of over 60% in size
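Cells were seeded and rested 2 h, then exposed to compounds for 18-24 h. CellTiter-Fluor was read first as a viability measure. BugLite was added 15 min before the final luminescent read of ARE-luciferase activity in A549 cells.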
ClpP mod – qHTS Assay for Activators of ClpP. ATP-dependent Clp protease proteolytic subunit (Bacillus subtilis (strain 168)), P80244. purified B. subtilis ClpP, FRET peptide cleavage, 20 min. Potency, µM (series often up to 57.5 µM), for the others: at the highest dose activity change, negative = active. hit rate 1.9% among 340,000. AID 651965, 2013; active means well fitted falling curve with a large enough effect; inconclusive means small, poorly fitted or top-dose-only effect; inactive means no such curve, though single readings can be large or run the other way; further: potency means the concentration at half of the fitted maximal effect; the source files actives as falling curves though it sought activators and does not explain the sign; nearly all actives have a fitted effect of over 65% in size
Target sequence (P80244 whole entry, looked up): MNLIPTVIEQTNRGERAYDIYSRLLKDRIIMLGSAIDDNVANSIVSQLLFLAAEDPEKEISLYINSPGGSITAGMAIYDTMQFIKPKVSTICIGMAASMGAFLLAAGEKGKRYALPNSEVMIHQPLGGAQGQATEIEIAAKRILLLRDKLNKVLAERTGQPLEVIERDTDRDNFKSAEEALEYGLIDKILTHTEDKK
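ClpP 10 microg/mL final, pH 8 Tris/KCl buffer with BSA, glycerol, Tween-20; compound pinned in; FRET-FV substrate; RT 20 min; Ex320/Em430; ΔFRET vs ADEP 5.8 microM, DMSO, no enzyme.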
Starred values were filed as active, the others as inactive; ? = inconclusive; . = no result given; [ ] = remark or other dose. Unless noted, the call rests on the fitted dose curve; in most records, active means well fitted curve in the direction sought with a large enough effect; inconclusive means small, poorly fitted or top-dose-only effect, or another doubt; inactive means no such curve, though single readings can be large; an effect the other way counts as inactive or inconclusive.

SMILES | Nrf2 ARE act | IL2 activator | miR-21 act | A549 tox | Nrf2 inh | ClpP mod
CCOC(=O)c1ccc(NC(=O)CSc2ccc(-c3ccccn3)nn2)cc1 | 8% | -1 | 11% | -16% | 21µM* | -1%
COC(=O)[C@H](CC(C)C)NS(=O)(=O)NC(=O)OC(C)(C)C | . | . | . | . | . | -2%
COC(=O)c1c(-n2cnnn2)sc(C)c1C | 0% | 1 | -9% | 14% | -21% | 22µM*
Cc1cc2c(s1)c1cnn(Cc3ccc(C(C)(C)C)cc3)c(=O)c1n2C | . | . | . | 0% | 8% | .
c1ccc2c(c1)Nc1ccncc1S2 | 3% | -1 | 12% | -21% | 29µM* | -17%
Cc1ccc(N2CCN(S(=O)(=O)c3c(C)[nH]c(=O)[nH]c3=O)CC2C)cc1 (stereo unspecified) | 0% | . | -1% | 12% | . | 1%
O=C(Cc1ccc([N+](=O)[O-])cc1)N/N=C/c1ccc([N+](=O)[O-])o1 | 6% | 0 | ? | -22% | 21µM* | -1%
O=C1c2cccc3cccc(c23)C(=O)N1CC1CCN(S(=O)(=O)c2ccccc2)CC1 | 2% | 2 | . | -3% | -11% | .
O=C(Nc1nncs1)c1cccc(S(=O)(=O)N2CCc3ccccc32)c1 | -1% | 0 | -7% | -10% | ? | .
COc1ccc(CCNC(=O)c2ccc(CS(=O)(=O)c3ccc(C)cc3)o2)cc1OC | -1% | -1 | ? | 8% | 21µM* | 1%
CC1CCC(NC(=O)CN2CCN(S(=O)(=O)c3ccc(Br)s3)CC2)CC1 (stereo unspecified) | 0% | -1 | . | . | . | -4%
CCOC(=O)c1cccc(NC(=O)CCc2c(C)nn(-c3ccc(N4CCCC4)nn3)c2C)c1 | 4% | . | -3% | -1% | -19% | -5%
COc1cccc(C2=Nn3c(nnc3-c3ccccc3C)SC2)c1 | . | . | . | -16% | ? | .
Cn1nc(-c2ccc(OCC(=O)Nc3cccc(C(F)(F)F)c3)cc2)c2ccccc2c1=O | 0% | . | 13% | ? | 26µM* | 5%
Cc1cccc(-n2c(O)c(C=Nc3ccc(O)cc3)c3ccccc3c2=O)n1 | 1% | -1 | -12% | ? | -14% | 7.1µM*
CNC(=O)COC(=O)c1[nH]c(C)c(C(C)=O)c1C | 0% | -1 | -2% | 1% | 1% | -4%
Nc1nc(Nc2ccccc2)nc(NCc2ccccc2)c1[N+](=O)[O-] | 6% | -3 | 0% | ? | 23µM* | 0%
CC(=O)Nc1ccc(C(=O)Nc2cccc(S(=O)(=O)N(C)c3ccccc3)c2)cc1 | -2% | 0 | . | 1% | ? | -3%
O=[N+]([O-])c1ccc(Sc2ncccn2)c([N+](=O)[O-])c1 | ? | 3 | ? | ? | 23µM* | .
COc1cccc(C2c3c(ncn(-c4cccnc4)c3=N)Oc3ccc4ccccc4c32)c1 (stereo unspecified) | . | . | . | -6% | -2% | .
Cc1c(C(=O)N2CCCC2)oc2c1-c1nn(CC(=O)NC(C)c3ccccc3)cc1CC2 (stereo unspecified) | 1% | . | 25% | -4% | 18µM* | 6%
COc1ccc(-c2noc(CCCC(=O)O)n2)cc1 | -2% | 1 | 27% | -2% | 1.8µM* | 0%
COc1ccc(CNC(=O)Cn2ccc3cc(S(=O)(=O)N4CCCCC4)ccc32)c(OC)c1 | 6% | . | 4% | -3% | ? | -28%
Cc1ccccc1-c1nc(-c2cccnc2)no1 | 13µM* | 0 | -48% | -5% | ? | 1%
COc1cc2c(c(OC)c1OC)-c1ccc(SC)c(=O)cc1C(NC(=O)c1ccccc1)CC2 (stereo unspecified) | 7% | -2 | . | 18µM* | ? | -1%
SMILES | Nrf2 ARE act | IL2 activator | miR-21 act | A549 tox | Nrf2 inh | ClpP mod
CCCCc1ccc(NC(=O)COc2cccc3c(=O)n(C)ccc23)cc1 | -1% | . | 21% | -13% | . | -12%
CC(C)N(C(=O)N1CCN(c2ccnc3cc(Cl)ccc23)CC1)C(C)C | 3% | -1 | ? | -4% | 9.2µM* | .
Cc1sc(NC(=O)CS(=O)(=O)c2ccccc2)c(C(N)=O)c1C | 0% | 0 | . | -3% | ? | 28µM*
CC1CCCCC1NC(=O)Cn1cc([N+](=O)[O-])ccc1=O (stereo unspecified) | -1% | 0 | . | -3% | 1% | 1%
Cc1ccc(NC(=O)CSc2nc(=O)n(CCN3CCOCC3)c3c2CCC3)cc1Cl | 5% | . | 4% | -2% | . | -7%
O=C(Nc1ccc(F)cc1F)c1cc(Cl)sc1Cl | 14µM* | -4 | -36% | -8% | ? | 1%
O=C(NCc1cnc2ccccn12)C1CCC(=O)N(Cc2ccccc2F)C1 (stereo unspecified) | 0% | -2 | -3% | -4% | 20% | 32µM*
CC(C)CC(=O)NC(NC(=S)Nc1cccc2cccnc12)C(Cl)(Cl)Cl (stereo unspecified) | 7% | 1 | 21% | -21% | 21µM* | 17%
COc1ccc(C(=O)NCCn2cc(SCC(=O)Nc3ccc(C)cc3)c3ccccc32)cc1 | -1% | . | ? | -26% | . | 1%
CCOc1ccc(-n2cc(-c3ccccc3)c3c(NCc4ccc(F)cc4)ncnc32)cc1 | 6% | . | 1% | -4% | . | 5%
COc1ccc(-c2noc(CCC(=O)O)n2)cc1 | -1% | -1 | 7% | -1% | -17% | -1%
CC(C)(C)NC(=O)Cn1cc(S(=O)(=O)Cc2ccccc2Cl)c2ccccc21 | 5% | . | -11% | -10% | ? | 0%
Cc1ccc(C(=O)C(C(=O)/C=C/c2ccccc2)=C2SCCCS2)cc1 | -1% | -1 | ? | ? | 26µM* | 0%
CN(CC(=O)Nc1cccc(F)c1)C(=O)CCCN1C(=O)c2cccc3cccc(c23)C1=O | 6% | 1 | . | -9% | 2% | 14µM*
COc1ccc(NC(=O)CSc2ncc(-c3ccc(F)cc3)n2Cc2ccco2)cc1 | 2% | -3 | 21% | -17% | 16µM* | -1%
O=C(Nc1nc(-c2cccs2)cs1)c1ccc(S(=O)(=O)N2CCCCC2)cc1 | 12% | -4 | ? | -5% | 21µM* | ?
O=C(Nc1ccccn1)c1ccc2ccccc2n1 | 3.2µM* | -3 | -12% | 1% | ? | 3%
CCCNC(=O)c1ccc(-c2nc(CS(=O)(=O)c3ccc(C)cc3)c(C)o2)cc1 | 0% | . | -6% | 6% | -7% | 4%

Compound activity: PubChem BioAssay, National Center for Advancing Translational Sciences (NCATS)
